Data taken from PubChem BioAssay AID1159580 (chemical genetic matrix, 2015).
Where “and” joins values, the source holds several entries; their conditions need not be identical. Equal entries are not always repeated. Hit rate of the full screen: of about 5,500 compounds, about 2,000 (36%) were called active. Inconclusive results (about 18%) are left out. Rule as the data show it: active = normalized growth mostly below about 0.91 (no sharp cut-off); inconclusive = no clear call, values can overlap the other calls; inactive = mostly above about 0.92. This is one part of the list.

Test: chemical genetic growth profiling, strain panel (AID 1159580);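 also: tested at 20 µM; growth read once vehicle control cultures reached saturation at 30 °C; 1 = growth at the plate median or of vehicle wells; lower values mean less growth of the strain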
Conditions: S. cerevisiae deletion strains, growth OD

Measured: normalized growth

COC(=O)Nc1nc2ccc(C(=O)c3ccccc3)cc2[nH]1
active: locus YBL061C, strain skt5, active compounds read low 0.903 | locus YBR009C, strain hhf1, active compounds read low 0.898 | locus YBR023C, strain chs3, active compounds read low 0.913 | locus YBR231C, strain swc5, active compounds read low 0.261 | locus YCL016C, strain dcc1, active compounds read low 0.902 | locus YCL029C, strain bik1, active compounds read low 0.781 | locus YDR137W, strain rgp1, active compounds read low 0.84 | locus YDR159W, strain sac3, active compounds read low 0.861 | locus YDR334W, strain swr1, active compounds read low 0.627 | locus YEL003W, strain gim4, active compounds read low 0.173 | locus YGL240W, strain doc1, active compounds read low 0.812 | locus YGR078C, strain PAC10, active compounds read low 0.0909 | locus YGR229C, strain SMI1, active compounds read low 0.775 | locus YHR142W, strain chs7, active compounds read low 0.872 | locus YHR200W, strain rpn10, active compounds read low 0.917 | locus YJL166W, strain qcr8, active compounds read low 0.868 | locus YJR066W, strain TOR1, active compounds read low 0.819
inactive: locus YAL013W, strain DEP1, active compounds read low 1.02 | locus YAL021C, strain ccr4, active compounds read low 0.95 | locus YAL026C, strain drs2, active compounds read low 0.963 | locus YAL030W, strain snc1, active compounds read low 0.983 | locus YBR021W, strain FUR4, active compounds read low 0.97 | locus YBR171W, strain sec66, active compounds read low 1.01 | locus YBR229C, strain ROT2, active compounds read low 1.02 | locus YBR279W, strain paf1, active compounds read low 0.958 | locus YCL011C, strain gbp2, active compounds read low 0.962 | locus YCL069W, strain vba3, active compounds read low 0.98 | locus YCR088W, strain abp1, active compounds read low 0.977 | locus YDL005C, strain med2, active compounds read low 0.959 | locus YDL035C, strain GPR1, active compounds read low 0.967 | locus YDL040C, strain nat1, active compounds read low 0.992 | locus YDL074C, strain BRE1, active compounds read low 0.924 | locus YDL101C, strain DUN1, active compounds read low 1.03 | locus YDL134C, strain PPH21, active compounds read low 1.01 | locus YDL185W, strain tfp1, active compounds read low 1.04 | locus YDL192W, strain arf1, active compounds read low 0.99 | locus YDR001C, strain nth1, active compounds read low 0.976 | locus YDR069C, strain doa4, active compounds read low 0.952 | locus YDR101C, strain arx1, active compounds read low 0.998 | locus YDR150W, strain NUM1, active compounds read low 1.01 | locus YDR162C, strain NBP2, active compounds read low 1.01 | locus YDR195W, strain ref2 0.979 | locus YDR297W, strain sur2, active compounds read low 0.963 | locus YDR318W, strain mcm21, active compounds read low 0.954 | locus YDR335W, strain msn5, active compounds read low 0.99 | locus YDR388W, active compounds read low 0.982 | locus YDR392W, strain spt3, active compounds read low 0.805 | locus YDR502C, strain sam2, active compounds read low 0.958 | locus YEL037C, strain rad23, active compounds read low 0.981 | locus YEL061C, strain CIN8 (second series), active compounds read low 0.976 | locus YEL061C, strain CIN8, active compounds read low 1 | locus YER015W, strain faa2, active compounds read low 0.974 | locus YER016W, strain bim1, active compounds read low 0.935 | locus YER110C, active compounds read low 1.02 | locus YER111C, strain swi4, active compounds read low 0.997 | locus YER155C, strain BEM2 (second series), active compounds read low 0.896 | locus YER155C, strain BEM2, active compounds read low 0.981 | locus YER167W, strain BCK2, active compounds read low 0.94 | locus YFR010W, strain ubp6, active compounds read low 0.98 | locus YGL078C, strain dbp3, active compounds read low 0.974 | locus YGL086W, strain mad1, active compounds read low 0.999 | locus YGL167C, strain pmr1, active compounds read low 0.979 | locus YGL173C, strain kem1, active compounds read low 0.981 | locus YGL227W, strain vid30, active compounds read low 0.977 | locus YGL248W, strain PDE1, active compounds read low 0.99 | locus YGL253W, strain hxk2, active compounds read low 0.951 | locus YGR135W, strain pre9, active compounds read low 0.948 | locus YGR252W, strain gcn5, active compounds read low 0.916 | locus YHR013C, strain ard1, active compounds read low 1 | locus YHR027C, strain rpn1, active compounds read low 0.931 | locus YHR030C, strain SLT2, active compounds read low 1.01 and 0.956 | locus YHR079C, strain IRE1 (second series), active compounds read low 0.999 | locus YHR079C, strain IRE1, active compounds read low 0.937 | locus YHR094C, strain hxt1, active compounds read low 1 | locus YHR129C, strain ARP1, active compounds read low 0.969 | locus YIL066C, strain RNR3, active compounds read low 1.01 | locus YIL073C, strain SPO22, active compounds read low 0.998 | locus YIL125W, strain kgd1, active compounds read low 0.971 | locus YIR030C, strain dcg1, active compounds read low 1 | locus YJL092W, strain hpr5, active compounds read low 0.965 | locus YJL095W, strain BCK1 (second series), active compounds read low 0.996 | locus YJL095W, strain BCK1, active compounds read low 1.06 and 0.938 | locus YJL115W, strain asf1, active compounds read low 0.977 | locus YJL129C, strain trk1, active compounds read low 0.906 | locus YJL134W, strain LCB3, active compounds read low 1 | locus YJL154C, strain vps35, active compounds read low 0.981 | locus YJL164C, strain tpk1, active compounds read low 0.957 | locus YJL168C, strain set2, active compounds read low 1 | locus YJL187C, strain SWE1 (second series), active compounds read low 1.01 | locus YJL187C, strain SWE1, active compounds read low 0.934 | locus YJR043C, strain POL32, active compounds read low 0.867
